From PubChem
HPGD block: HPGD (human) dehydrogenase inhibition; P15428; purified HPGD, NADH fluorescence kinetic, PGE2 substrate; Potency, µM, usual class: inhibitors; 150,000 tested, 4.3% active; active means well fitted inhibition curve with a large enough effect, not every such curve was filed as active; inconclusive means small, poorly fitted or top-dose-only effect, or another doubt; inactive means no such curve, though single readings can be large or run the other way
Target sequence (P15428 whole entry, looked up): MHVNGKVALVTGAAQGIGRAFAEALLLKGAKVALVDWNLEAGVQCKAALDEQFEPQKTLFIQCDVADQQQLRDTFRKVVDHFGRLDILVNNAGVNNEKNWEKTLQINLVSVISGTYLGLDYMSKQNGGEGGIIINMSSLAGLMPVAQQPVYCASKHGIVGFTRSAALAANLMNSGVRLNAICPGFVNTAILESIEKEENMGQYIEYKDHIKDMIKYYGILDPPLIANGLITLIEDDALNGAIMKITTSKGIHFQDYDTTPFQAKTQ
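20 nM HPGD preincubated 15 min at room temperature with compound in 50 mM Tris-HCl pH 8, 0.01% Tween 20. Started with 1 mM NAD+ and 30 uM prostaglandin E2; NADH fluorescence (360/450 nm) read 5 times over 30-s intervals, last minus first.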
12-hLO inh: inhibitors of human 12-lipoxygenase (ALOX12); Potency, µM (series often up to 57.1 µM), hits mostly inhibitors; purified 12-hLO, xylenol orange hydroperoxide absorbance; P18054; 150,000 tested, 0.12% active; further: nearly all actives have a fitted effect of over 55% in size
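Hydroperoxide formation by human 12-lipoxygenase from 40 uM arachidonic acid was followed colorimetrically via ferric-xylenol orange complex, using the 573/405 nm absorbance ratio. Enzyme concentration was 150 nM, with 30 min reaction at room temperature.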
ALDH1A1 block: blocks purified human ALDH1A1 activity. Purified ALDH1A1, NADH fluorescence, propionaldehyde substrate. P00352. 220,000 tested, 7.3% active. AID 1030. Potency, µM (doses to about 75.3 µM), actives largely listed as inhibitors; active means well fitted inhibition curve with a large enough effect, not every such curve was filed as active; inconclusive means small, poorly fitted or top-dose-only effect, or another doubt; inactive means no such curve, though single readings can be large or run the other way
IMPase cell inh: membrane-permeable compound that blocks inositol monophosphatase; P97697; CHO-M1 cells, IP1 accumulation, HTRF TR-FRET ratio; inhibition (IP1 accumulation), % at 46.1 µM; 120,000 tested, under 10 active; AID 901; active means well fitted curve in the direction sought with a large enough effect in the signal ratio, not every such curve was filed as active; inconclusive means small, poorly fitted or top-dose-only effect, or a change in a side signal; inactive means no such curve, though single readings can be large or run the other way; the % refers to the signal ratio;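 further: cells stimulated with carbachol in lithium chloride buffer; higher means more IMPase inhibition seen as more IP1 and lower FRET ratio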
Target sequence (P97697 whole entry, looked up): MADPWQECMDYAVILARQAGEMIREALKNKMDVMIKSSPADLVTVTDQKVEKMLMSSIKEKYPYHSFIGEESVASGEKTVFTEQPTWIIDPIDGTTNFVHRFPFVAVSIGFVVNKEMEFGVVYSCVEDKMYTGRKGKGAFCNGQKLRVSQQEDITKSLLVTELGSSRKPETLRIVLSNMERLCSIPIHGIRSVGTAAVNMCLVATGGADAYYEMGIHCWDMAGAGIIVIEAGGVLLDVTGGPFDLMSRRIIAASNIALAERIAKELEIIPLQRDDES
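Elevated IP1 in lysates lowers TR-FRET signal (665/620 ratio and 620 channel reported). Cells were CHO-M1, given carbachol (50 uM as added) plus 50mM LiCl, pH 7.4, 30 min, 37C; compounds titrated up to 46 uM; AC50 by Hill equation.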
IMPase Li cell: cell-permeable IMPase inhibitors with lithium potentiation; CHO-M1 cells, IP1 TR-FRET (IP-One), carbachol + lithium; Potency, µM (highest dose often 59.4 µM), most hits filed as inhibitors; 210,000 tested, 0.35% active;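 further: IP1 builds up when IMPase is blocked and the TR-FRET signal falls; nearly all actives have a fitted effect of over 50% in size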
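IP1 accumulation measured by competitive TR-FRET in lysed CHO-M1 cells after 30 min compound exposure at 37C, with a small lithium addition to potentiate weak responses. Hill-equation AC50 from ratio and donor-channel data.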
NPSR antagonist: neuropeptide S receptor (human) antagonism, cAMP; CHO-NPSR cells, cAMP TR-FRET, antagonist mode; Potency, µM (top dose mostly 38.3 µM), most hits filed as inhibitors; 220,000 tested, 1% active; AID 1461; further: nearly all actives have a fitted effect of over 50% in size
Hits are given with their value; - = inactive; ? = inconclusive; . = not tested or not shown; ! = a repeat was not active; [ ] = another dose, or the depositor's remark. Shown are actives, neighbours in structure and some others; about 8.9% of the full set was active somewhere. Unless noted, the call rests on the fitted dose curve; in most records, active means well fitted curve in the direction sought with a large enough effect; inconclusive means small, poorly fitted or top-dose-only effect, or another doubt; inactive means no such curve, though single readings can be large; an effect the other way counts as inactive or inconclusive.

SMILES	HPGD block	12-hLO inh	ALDH1A1 block	IMPase cell inh	IMPase Li cell	NPSR antagonist
O=C(OCn1ncc(Cl)c(Cl)c1=O)c1ccccc1Cl	-	-	2µM	-	-	5µM
CCOC(=O)c1sc(NC(=O)C2CC=CCC2C(=O)O)nc1C (configuration not stated)	-	-	0.126µM	-	-	-
COc1cc(C)c(Br)cc1S(=O)(=O)N1CCOCC1	-	-	-	-	-	-
O=C(NCCN1CCOCC1)c1cc2sccc2n1Cc1ccc(Cl)cc1	16µM	-	?	-[1.84 µM]	-	-
Clc1ccccc1-c1nnc(-c2ccccc2Cl)o1	16µM	-	-	-	-	-
Cc1ccc(Nc2nc(N)nc(CN3CCN(c4ccccc4F)CC3)n2)cc1	-	-	31.6µM	-	-	-
Cc1ccc(C(=O)NCC2CCCO2)cc1N1CCCC1=O (configuration not stated)	11µM	-	-	-	-	-
CC(C)N=C1SCC(C)(/C=N/O)S1 (configuration not stated)	-	-	?	-	-	?
Cc1[nH]n(-c2ccccc2)c(=O)c1C=Nc1ccc2[nH]c(=O)[nH]c2c1	-	-	-	.	-	-
COC(=O)c1c(CSc2cccc(C)c2)noc1C(=O)NCc1ccco1	11µM	-	?	?	-	-
COc1ccc(Nc2nc(N)c([N+](=O)[O-])c(N3CCOCC3)n2)cc1	.	.	.	.	.	-[7.67 µM]
COCCn1c(C23CC4CC(CC(C4)C2)C3)n[nH]c1=S	25µM	-	-	-	-	-
CC(C)(Oc1ccc(Cl)cc1)C(=O)OCn1nnc2ccccc2c1=O	?	-	5µM	-	-	-
Cn1cc(SCC(=O)NCC2CCCO2)c2ccccc21 (configuration not stated)	28.2µM	-	-	-	-	-
O=S(=O)(NCCNS(=O)(=O)c1cccs1)c1cccs1	-	-	-	-	-	-
CNc1nc(-c2ccc3c(c2)CCN3C(=O)c2ccccc2C)cs1	.	.	13µM	.	-	-
CCN1C(=O)[C@H]2[C@H]3[C@H](O)[C@H](O)C/C(=N/OC)[C@@H]3CC[C@@H]2C1=O	.	.	-[13.5 µM]	.	.	.
C[N+]1(CCC(=O)c2ccccc2)CCCCC1	32µM	-	1.3µM	.	-	-
CC(C)C(=O)Nc1sc2c(c1C#N)CCCCC2	-	-	-	-	-	-
COc1ccc(Sc2nc3ccccc3n3c(C(F)(F)F)nnc23)cc1	?	-	-	-	-	?
COc1ccc(OC)c(C2C=C(C34CC5CC(CC(C5)C3)C4)NC(=S)N2)c1 (configuration not stated)	-	7.1µM	2.5µM	.	-	-
Cc1cccc(NC(=S)Nc2c(C)n(C)n(-c3ccccc3)c2=O)c1C	-	-	-	.	-	-
Cc1ccc(C(=O)COC(=O)c2ccc(O)cc2)cc1	.	.	?	.	-	-
O=c1c2cccnc2[nH]c(=S)n1Cc1ccccc1	-	-	-	-	10µM	-
Cn1c(=O)cc(SCC(=O)NCCC2=CCCCC2)c2ccccc21	7.08µM	-	?	.	-	-
SMILES	HPGD block	12-hLO inh	ALDH1A1 block	IMPase cell inh	IMPase Li cell	NPSR antagonist
Cc1ccc(C)c(N2C(=O)c3ccc(C(=O)OCC(=O)c4c(N)n(C)c(=O)n(C)c4=O)cc3C2=O)c1	-	-	20µM	.	-	-
CCOc1cccc(N2C(=O)CC(N3CCN(c4nc5ccccc5s4)CC3)C2=O)c1 (configuration not stated)	-	-	-	-	-	-
COc1cc(O)c(C(CC(=O)N2CCCC2)c2cc(OC)c(OC)c(OC)c2)c(OC)c1 (configuration not stated)	.	.	.	.	.	-
O=C(NCc1ccc(Cl)cc1)C1CCN(S(=O)(=O)c2cc([N+](=O)[O-])ccc2Cl)CC1	-	-	1.4µM	-	-	-
CS(=O)(=O)c1ccc(Cl)c(NC(=O)Cc2c(Cl)cccc2Cl)c1	.	.	-	.	-	-
Cc1ccc(C(=O)N/C(=C/c2cccs2)C(=O)NCCCn2ccnc2)cc1	-	-	-	.	-	-
CCOC(=O)C1(CCCc2ccccc2)CCN(C(=O)CCC2=NNC(=O)CC2)CC1	.	.	2µM	.	-	-
CCc1cc2ccc(C)cc2nc1SCC(=O)Nc1cc(C)on1	.	.	25µM	.	-	-
c1ccc(-n2nnnc2SCc2cn3cccnc3n2)cc1	?	-	?	-	-	-
Cn1c(=O)[nH]c(=O)c2c1nc(Br)n2CCSc1ncccn1	-	-	-	-	-	-
Cc1cccc(NC(=O)/C(=C/c2cccc([N+](=O)[O-])c2)NC(=O)c2cccs2)c1	-	-	-	-	-	-
COc1ccc(OC)c(NC2=NC3(CCCC3)N=C(N)N2)c1	-	-	-	-	-	?
NNC(=O)c1ccc(Cn2cc(Cl)cn2)cc1	-	-	11.2µM	.	-	-
O=C(Cn1cnc2c(cnn2-c2ccc(Cl)cc2)c1=O)NCCc1ccccc1	-	-	-	-	13µM	-
CC(C)CN(C)Cc1c(C(=O)N2CCc3ccccc3C2)nc2ccc(Cl)cn12	.	.	7.94µM	.	-	?
CCOC(=O)C1CCCN(S(=O)(=O)c2cc(OCC(=O)NC3CCCCC3)c(C)cc2Cl)C1 (configuration not stated)	-	-	7.08µM	-	-	-
O=C1N=C(N2CCOCC2)S/C1=C\c1cccs1	.	.	?	.	-	-
Cc1ccc(S(=O)(=O)CC(=O)NC2CC2)cc1	-	-	-	-	-	-
COc1ccc(-c2nnn(CC(=O)N(CCCN3CCOCC3)C(C(=O)NC3CCCC3)c3ccc(C)o3)n2)cc1 (configuration not stated)	.	.	-	.	-	10µM
CCCC1/C(=N/O)CC(c2ccccc2)NC1c1ccccc1 (configuration not stated)	.	.	-	.	-	-
c1ccc(-c2nc(-c3ccccc3)c(Nc3ccc4ccccc4c3)o2)cc1	-	-	-	.	-	.
CCOc1cc2c(cc1OCC)C(c1c(F)cccc1Cl)CC(=O)N2 (configuration not stated)	.	.	.	-	.	.
Cc1cc(C)nc(SCC(=O)c2cc3ccccc3oc2=O)n1	18µM	-	14µM	-	-	-
Cc1ccc(C2CC(c3cccs3)=NN2C(=O)c2ccc(Br)o2)cc1 (configuration not stated)	?	-	?	-	-	10µM
O=C(O)[C@@H]1[C@@H](C(=O)Nc2ccccc2)[C@@H]2C=C[C@@H]1O2	-	-[11.4 µM]	-[13.5 µM]	.	-	.
Cc1ccc(-c2nnn(CC(=O)Nc3ccc4nn(-c5ccccc5)nc4c3)n2)o1	-	-	?	-	-	-
C/C(=N\NC(=S)Nc1ccc(F)cc1)C1CC1	-	-	15µM	-	-	-
Cc1cc(O)ccc1NC(=O)CCN1C(=O)c2ccc([N+](=O)[O-])cc2C1=O	-	-	11µM	.	-	-
CCc1nnc(NC(=O)C2CCCO2)s1 (configuration not stated)	.	.	-	.	-	-
COc1ccc(Br)cc1CNc1ccc(O)cc1	-	-	10µM	-	-	-
